In PubChem BioAssay (NCATS):
Inconclusive results are not listed. Entries that show only a call come without a potency. Unmarked numbers belong to inactive results. Activity calls are given as the source filed them. Calls follow the shape of the dose curve; as a rule, active = well fitted inhibition curve with a large enough effect; inconclusive = small, poorly fitted or top-dose-only effect; inactive = flat fitted curve, though single readings scatter.

Tests used:
[1] = qHTS profiling for inhibitors of Plasmodium falciparum proliferation (AID 504749); also: nearly all actives have a fitted effect of over 60% in size; details: P. falciparum in erythrocytes, SYBR Green DNA, 72 h
Procedure, shortened: (§1)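 Three-day growth assay of blood-stage parasites in erythrocytes (0.3% parasitemia, 2.5% hematocrit) at 37 C, 5% CO2, quantified by SYBR Green DNA staining after overnight detergent lysis.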

[2] = system: 3D7; test: as above; details: P. falciparum in erythrocytes, SYBR Green DNA, 72 h; series mostly up to 28.7 µM
Procedure, shortened: as §1

[3] = system: 7G8; test: as above; details: P. falciparum in erythrocytes, SYBR Green DNA, 72 h; series mostly up to 28.7 µM
Procedure, shortened: as §1

[4] = system: AA1029; test: as above; details: P. falciparum in erythrocytes, SYBR Green DNA, 72 h; series mostly up to 28.7 µM
Procedure, shortened: as §1

[5] = system: AS120; test: as above; details: P. falciparum in erythrocytes, SYBR Green DNA, 72 h; series mostly up to 28.7 µM
Procedure, shortened: as §1

[6] = system: ATS189; test: as above; details: P. falciparum in erythrocytes, SYBR Green DNA, 72 h; series mostly up to 28.7 µM
Procedure, shortened: as §1

[7] = system: ATS95; test: as above; details: P. falciparum in erythrocytes, SYBR Green DNA, 72 h; series mostly up to 28.7 µM
Procedure, shortened: as §1

[8] = system: C2A; test: as above; details: P. falciparum in erythrocytes, SYBR Green DNA, 72 h; series mostly up to 28.7 µM
Procedure, shortened: as §1

[9] = system: CP185; test: as above; details: P. falciparum in erythrocytes, SYBR Green DNA, 72 h; series mostly up to 28.7 µM
Procedure, shortened: as §1

[10] = system: CP191; test: as above; details: P. falciparum in erythrocytes, SYBR Green DNA, 72 h; series mostly up to 28.7 µM
Procedure, shortened: as §1

[11] = system: CP192; test: as above; details: P. falciparum in erythrocytes, SYBR Green DNA, 72 h; series mostly up to 28.7 µM
Procedure, shortened: as §1

[12] = system: CP194; test: as above; details: P. falciparum in erythrocytes, SYBR Green DNA, 72 h; series mostly up to 28.7 µM
Procedure, shortened: as §1

[13] = system: CP201; test: as above; details: P. falciparum in erythrocytes, SYBR Green DNA, 72 h; series mostly up to 28.7 µM
Procedure, shortened: as §1

[14] = system: CP203; test: as above; details: P. falciparum in erythrocytes, SYBR Green DNA, 72 h; series mostly up to 28.7 µM
Procedure, shortened: as §1

[15] = system: CP211; test: as above; details: P. falciparum in erythrocytes, SYBR Green DNA, 72 h; series mostly up to 28.7 µM
Procedure, shortened: as §1

[16] = at 28.7 µM (top of the series), parasite line A
[17] = at 28.7 µM (top of the series), parasite line B
Potency is read from the fitted curve at half-maximal effect.

| SMILES | activity, negative = inhibition [1, 16] | activity, negative = inhibition [1, 17] | Potency [2] | Potency [3] | Potency [4] | Potency [5] | Potency [6] | Potency [7] | Potency [8] | Potency [9] | Potency [10] | Potency [11] | Potency [12] | Potency [13] | Potency [14] | Potency [15] | activity, negative = inhibition ([1]; at 12.8 µM (top of the series), parasite line A) | activity, negative = inhibition ([1]; at 12.8 µM (top of the series), parasite line B) | Potency ([1]; parasite line A) | Potency ([1]; parasite line B) |
| --- | --- | --- | --- | --- | --- | --- | --- | --- | --- | --- | --- | --- | --- | --- | --- | --- | --- | --- | --- | --- |
| CCON=O | -4.19% | 0.895% | inactive | inactive | inactive | inactive | inactive | inactive | inactive | inactive | inactive | inactive | inactive | inactive | inactive | inactive | – | – | – | – |
| CC(Cc1ccccc1)NC=O (stereo not drawn) | 1.78% | 3.72% | inactive | inactive | inactive | inactive | inactive | inactive | inactive | inactive | inactive | inactive | inactive | inactive | inactive | inactive | – | – | – | – |
| CC(C)CCON=O | -1.57% | -11.8% | inactive | inactive | inactive | inactive | inactive | inactive | inactive | inactive | inactive | inactive | inactive | inactive | inactive | inactive | – | – | – | – |
| ClC=C(Cl)Cl | 6.3% | 0.959% | inactive | inactive | inactive | inactive | inactive | inactive | inactive | inactive | inactive | inactive | inactive | inactive | inactive | inactive | – | – | – | – |
| O=[N+]([O-])c1cc(I)c(O)c(I)c1 | -8.29% | -20.5% | inactive | inactive | inactive | inactive | inactive | inactive | inactive | inactive | inactive | inactive | inactive | inactive | inactive | inactive | – | – | – | – |
| ClCC1CO1 (stereo not drawn) | 2.63% | -1.12% | inactive | inactive | inactive | inactive | inactive | inactive | inactive | inactive | inactive | inactive | inactive | inactive | inactive | inactive | – | – | – | – |
| [O]=[Cd] | 10.1% | 8.29% | inactive | inactive | inactive | inactive | inactive | inactive | inactive | inactive | inactive | inactive | inactive | inactive | inactive | inactive | – | – | – | – |
| CCCC(C)C1(CC)C(=O)NC(=O)NC1=O (stereo not drawn) | 2.58% | 0.184% | inactive | inactive | inactive | inactive | inactive | inactive | inactive | inactive | inactive | inactive | inactive | inactive | inactive | inactive | – | – | – | – |
| CCC(C)(S(=O)(=O)CC)S(=O)(=O)CC | 9.02% | 9.51% | inactive | inactive | inactive | inactive | inactive | inactive | inactive | inactive | inactive | inactive | inactive | inactive | inactive | inactive | – | – | – | – |
| C[N+]1(C)CCCCC1COC(=O)C(O)(c1ccccc1)c1ccccc1 (stereo not drawn) | -21.5% | -9.17% | inactive | inactive | inactive | inactive | inactive | inactive | inactive | inactive | inactive | inactive | inactive | inactive | inactive | inactive | – | – | – | – |
| O=C(CS(=O)C(c1ccccc1)c1ccccc1)NO (stereo not drawn) | -13.7% | 0.0253% | inactive | inactive | inactive | inactive | inactive | inactive | inactive | inactive | inactive | inactive | inactive | inactive | inactive | inactive | – | – | – | – |
| C=CCN(C1=NCCN1)c1c(Cl)cccc1Cl | 11.1% | 1.37% | inactive | inactive | inactive | inactive | inactive | inactive | inactive | inactive | inactive | inactive | inactive | inactive | inactive | inactive | – | – | – | – |
| CCCCCl | 1.32% | 10.6% | inactive | inactive | inactive | inactive | inactive | inactive | inactive | inactive | inactive | inactive | inactive | inactive | inactive | inactive | – | – | – | – |
| CC[N+](C)(CC)CCOC(=O)C(O)(c1ccccc1)c1ccccc1 | 5.27% | 8.78% | inactive | inactive | inactive | inactive | inactive | inactive | inactive | inactive | inactive | inactive | inactive | inactive | inactive | inactive | – | – | – | – |
| O=S(=O)(O)c1cc(O)ccc1O | – | – | inactive | inactive | inactive | inactive | inactive | inactive | inactive | inactive | inactive | inactive | inactive | inactive | inactive | inactive | 3.73% | -1.7% | – | – |
| [N-]=[N+]=CC(=O)OCC(N)C(=O)O (stereo not drawn) | 3.54% | -4.07% | inactive | inactive | inactive | inactive | inactive | inactive | inactive | inactive | inactive | inactive | inactive | inactive | inactive | inactive | – | – | – | – |
| O=C(OCCN1CCCCC1)C(O)(c1ccccc1)c1ccccc1 | 8.26% | -1.95% | inactive | inactive | inactive | inactive | inactive | inactive | inactive | inactive | inactive | inactive | inactive | inactive | inactive | inactive | – | – | – | – |
| CC(C)(O)C1C2OC(=O)C1C1(O)CC3OC34C(=O)OC2C14C (stereo not drawn) | 13.7% | 0.0355% | inactive | inactive | inactive | inactive | inactive | inactive | inactive | inactive | inactive | inactive | inactive | inactive | inactive | inactive | – | – | – | – |
| O=C(O)C(Cl)(Cl)Cl | 7.18% | 2% | inactive | inactive | inactive | inactive | inactive | inactive | inactive | inactive | inactive | inactive | inactive | inactive | inactive | inactive | – | – | – | – |
| O=c1[nH]cc(N(CCCl)CCCl)c(=O)[nH]1 | -0.577% | -4.63% | inactive | inactive | inactive | inactive | inactive | inactive | inactive | inactive | inactive | inactive | inactive | inactive | inactive | inactive | – | – | – | – |
| O[C@H]1[C@H]2[C@H](O)CCCN2C[C@H]1O | 9.76% | 2.41% | inactive | inactive | inactive | inactive | inactive | inactive | inactive | inactive | inactive | inactive | inactive | inactive | inactive | inactive | – | – | – | – |
| CC(N)Cc1ccc(O)cc1 (stereo not drawn) | -0.875% | 1.76% | inactive | inactive | inactive | inactive | inactive | inactive | inactive | inactive | inactive | inactive | inactive | inactive | inactive | inactive | – | – | – | – |
| C=CCN1CC[C@]23c4c5ccc(O)c4O[C@H]2[C@@H](O)C=C[C@H]3[C@H]1C5 | -14.2% | 6.2% | inactive | inactive | inactive | inactive | inactive | inactive | inactive | inactive | inactive | inactive | inactive | inactive | inactive | inactive | – | – | – | – |
| CC(=O)OO | 5.76% | 13% | inactive | inactive | inactive | inactive | inactive | inactive | inactive | inactive | inactive | inactive | inactive | inactive | inactive | inactive | – | – | – | – |
| O=C(CCl)c1ccc(Oc2ccc(C(=O)CCl)cc2)cc1 | 5.66% | 2.87% | inactive | inactive | inactive | inactive | inactive | inactive | inactive | inactive | inactive | inactive | inactive | inactive | inactive | inactive | – | – | – | – |
| C=CCN1CCC23c4c5ccc(O)c4O[C@H]2C(=O)CC[C@@]3(O)C1C5 (stereo partly drawn) | 8.48% | -7.58% | inactive | inactive | inactive | inactive | inactive | inactive | inactive | inactive | inactive | inactive | inactive | inactive | inactive | inactive | – | – | – | – |
| COC([CH2][Hg])CNC(=O)c1ccccc1OCC(=O)O (stereo not drawn) | 6.16% | 2.49% | inactive | inactive | inactive | inactive | inactive | inactive | inactive | inactive | inactive | inactive | inactive | inactive | inactive | inactive | – | – | – | – |
| CCC(N)Cc1c[nH]c2ccccc12 (stereo not drawn) | -18.9% | 9.32% | inactive | inactive | inactive | inactive | inactive | inactive | inactive | inactive | inactive | inactive | inactive | inactive | inactive | inactive | – | – | – | – |
| C[CH2][Hg][S]c1ccccc1C(=O)O | – | – | 1.78 µM (active) | 1.12 µM (active) | 3.16 µM (active) | 3.16 µM (active) | 3.55 µM (active) | 2 µM (active) | 3.98 µM (active) | 2 µM (active) | 3.55 µM (active) | 4.78 µM (active) | 3.01 µM (active) | 4.26 µM (active) | – | 4.26 µM (active) | – | – | 2.82 µM (active) | 3.16 µM (active) |
